Reference: PubChem BioAssay AID590 (National Center for Advancing Translational Sciences (NCATS), 2007)
Hit rate of the full screen: of about 59,000 compounds, about 6,500 (11%) were called active. About 15% were inconclusive and are not listed. Rule as the data show it: active = max dye-equivalent concentration above about 10 nM; inconclusive = mostly about 1.1 nM to 9.6 nM; inactive = weaker than that. Shown is part of a subset that was picked to be rich in actives.

assay: qHTS Assay for Spectroscopic Profiling in A350 Spectral Region; conditions: Compound autofluorescence, 340/450 nm, Alexa 350 dye-equivalents; hits give high values

Max dye-equivalent concentration, active:
Cc1cc(N2CCCC2)n2nc(C)c(-c3ccccc3)c2n1 0.22 µM
O=c1[nH]c(-c2ccccc2)c(-c2ccccc2)[nH]1 0.014 µM
c1ccc(-c2cn3cccnc3n2)cc1 4.8 µM
CC(C)Cn1c(N)c(C(=O)NCc2cccs2)c2nc3ccccc3nc21 0.35 µM
CC(=O)Nc1ccc(-c2cn3cccnc3n2)cc1 6.3 µM
C=CCn1c(N)c(S(=O)(=O)c2cccs2)c2nc3ccccc3nc21 5.3 µM
CC1CCc2c(sc(NC(=O)c3ccc(Cn4cc(Br)cn4)o3)c2C(N)=O)C1 (configuration not stated) 0.11 µM
C=CCn1c(N)c(C(=O)OCC(C)C)c2nc3ccccc3nc21 4.5 µM

Max dye-equivalent concentration, inactive:
CCOc1ccc(Nc2oc(Cc3ccccc3)nc2C#N)cc1
CCN(C(=O)CSc1ncn[nH]1)c1cccc2ccccc12
CC(=O)OCC(=O)[C@@]1(O)CC[C@@H]2[C@H]3CCC4=CC(=O)C=C[C@]4(C)[C@]3(F)[C@@H](O)C[C@@]21C
COc1ccc(CCNS(=O)(=O)c2ccc(F)cc2)cc1OC
COc1ccc(NC(=O)CN(C)S(=O)(=O)c2ccccc2)cc1OC
Cc1ccc(-n2nc(-c3ccco3)cc2C(=O)NCc2cccnc2)cc1
COCCNC(=O)CN(C(=O)CCC(=O)Nc1cc(C)on1)c1ccc(C)cc1C
COc1ccc(C(=O)n2nc(-c3ccc(Cl)cc3)nc2N)cc1OC
COCCOC(=O)C1=C(C)NC(=O)CC1c1cc2c(cc1Br)OCO2 (configuration not stated)
COc1ccc(N(CC(=O)NC(C)(C)C)C(=O)c2ccco2)cc1
CN(C)C(=O)c1ccc(-c2cncnc2NC2CCNCC2)cc1
Cn1c(=O)c2c(nc(N3CCCCCC3)n2CC(=O)c2ccc(Br)cc2)n(C)c1=O
CCOC(=O)C1CCN(C(=O)CSc2cc(=O)n(C)c3ccccc23)CC1
O=C1c2ccccc2C(=O)N1CCCSc1ccccc1
Cc1ccc(C)n1-c1ccncc1
CNc1cc(-c2c(C)noc2C)ncn1
CCOC(=O)CSc1nc2c(sc(=S)n2CCc2ccccc2)c(=O)n1Cc1ccco1
Cc1c(O)c(Br)c(C)c(O)c1Br (tested in a mixture with another compound)
Cn1c(=O)c2c(nc(NCCc3ccccc3)n2Cc2ccccc2)n(C)c1=O
Cc1ccc2[nH]c3c(c2c1)CN(C(=O)CN1CCN(c2ccccc2)CC1)CC3
CC(C)CNC(=O)c1cc(-c2ccc(Br)cc2)on1
O=C(NCc1ccco1)c1nc2ncccn2n1
CCn1c(SCC(=O)Nc2nccs2)nnc1-c1ccncc1
Cc1ccc(-c2nc(COC(=O)c3c(C)noc3C)cs2)cc1
